According to PubChem BioAssay (EPA / NIEHS):
Where “and” joins values, the source holds several entries; their conditions need not be identical. Equal entries are not always repeated. Calls of active or inactive are those of the source. The calls were made as follows: active = hit-call score of the fitted dose curve at least 0.9, where 1 is the maximum; inactive = score below 0.9.

Tests used:
[1] = BSK_CASM3C_SRB: Viability Assessment in the BioMAP Diversity Plus: CASM3C Assay (AID 2283050); conditions: primary human coronary artery smooth muscle cells;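 also: total protein by SRB staining as cytotoxicity measure in parallel cultures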
[2] = read-out: Thrombomodulin, THBD (gene 7056); experiment: BSK_CASM3C_Thrombomodulin: BioMAP Diversity Plus: CASM3C Assay for Thrombomodulin Biomarker Activity (AID 2283051); conditions: primary human coronary artery smooth muscle cells; actives raise or lower the signal;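 also: thrombomodulin protein level measured by ELISA 24 h after dosing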
[3] = read-out: Tissue Factor, F3 (gene 2152); experiment: BSK_CASM3C_TissueFactor: BioMAP Diversity Plus: CASM3C Assay for Tissue Factor Biomarker Activity (AID 2283052); conditions: primary human coronary artery smooth muscle cells; actives raise or lower the signal;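 also: cell surface tissue factor protein level read by ELISA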
[4] = read-out: Interferon-gamma inducible Protein 10 (IP10), CXCL10 (gene 3627); experiment: BSK_hDFCGF_IP10: BioMAP Diversity Plus: hDFCGF Assay for Interferon-gamma inducible Protein 10 (IP10) Biomarker Activity (AID 2283053); conditions: primary human foreskin fibroblasts; actives raise or lower the signal
Summary of the method: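 Human foreskin fibroblast primary cells (hDFCGF system) were dosed with chemical and assayed at 24 h; IP-10 measured by ELISA. Activity fitted bidirectionally relative to DMSO negative control as baseline.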

[5] = read-out: Vascular cell adhesion molecule 1 (VCAM1), VCAM1 (gene 7412); experiment: BSK_CASM3C_VCAM1: BioMAP Diversity Plus: CASM3C Assay for Vascular cell adhesion molecule 1 (VCAM1) Biomarker Activity (AID 2283055); conditions: primary human coronary artery smooth muscle cells; actives raise or lower the signal;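 also: VCAM-1 protein level quantified by ELISA on the cells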
[6] = read-out: Collagen III, COL3A1 (gene 1281); experiment: BSK_hDFCGF_CollagenIII: BioMAP Diversity Plus: hDFCGF Assay for Collagen III Biomarker Activity (AID 2283056); conditions: primary human foreskin fibroblasts; actives raise or lower the signal
Summary of the method: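 Human foreskin primary fibroblasts were exposed to test chemicals for 24 h, after which collagen III was quantified by ELISA. Activity was fitted bidirectionally against DMSO as negative control and baseline.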

[7] = read-out: Epidermal growth factor receptor (EGFR), EGFR (gene 1956); experiment: BSK_hDFCGF_EGFR: BioMAP Diversity Plus: hDFCGF Assay for Epidermal growth factor receptor (EGFR) Biomarker Activity (AID 2283057); conditions: primary human foreskin fibroblasts; actives raise or lower the signal
Summary of the method: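 Primary human foreskin fibroblasts were exposed to compound for 24 h, after which cell-surface EGFR was quantified by ELISA. Activity was fitted bidirectionally against the DMSO negative control as baseline.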

[8] = read-out: Interleukin-8 (IL8), CXCL8 (gene 3576); experiment: BSK_hDFCGF_IL8: BioMAP Diversity Plus: hDFCGF Assay for Interleukin-8 (IL8) Biomarker Activity (AID 2283058); conditions: primary human foreskin fibroblasts; actives raise or lower the signal
Summary of the method: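 hDFCGF human dermal fibroblasts; 24 h chemical exposure; IL-8 by ELISA; bidirectional curve fit vs DMSO baseline; gain or loss of signal scored.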

[9] = BSK_hDFCGF_Proliferation: Cell Proliferation Assessment in the BioMAP Diversity Plus: hDFCGF Assay (AID 2283059); conditions: primary human foreskin fibroblasts;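 also: curves fitted for both rise and fall of signal versus DMSO baseline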
Summary of the method: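 Total protein read at 560 nm after 0.1% SRB staining of TCA-fixed human skin fibroblasts, […]. Activity is fitted in both directions relative to DMSO as baseline.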

[10] = read-out: Macrophage colony-stimulating factor (MCSF), CSF1 (gene 1435); experiment: BSK_hDFCGF_MCSF: BioMAP Diversity Plus: hDFCGF Assay for Macrophage colony-stimulating factor (MCSF) Biomarker Activity (AID 2283060); conditions: primary human foreskin fibroblasts; actives raise or lower the signal
Summary of the method: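 Human foreskin primary fibroblasts were treated with test chemical for 24 h, and M-CSF was then measured by ELISA. Data were fitted bidirectionally against DMSO as the negative control and activity baseline.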

[11] = read-out: TIMP metallopeptidase inhibitor 1 (TIMP1), TIMP1 (gene 7076); experiment: BSK_hDFCGF_TIMP1: BioMAP Diversity Plus: hDFCGF Assay for TIMP metallopeptidase inhibitor 1 (TIMP1) Biomarker Activity (AID 2283062); conditions: primary human foreskin fibroblasts; actives raise or lower the signal
Summary of the method: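 Primary human foreskin fibroblasts in the hDFCGF system were dosed with compound for 24 h, then TIMP-1 was measured by ELISA. Activity was fitted bidirectionally relative to DMSO control; parallel SRB staining assessed cytotoxicity.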

[12] = read-out: Monokine induced gamma interferon (MIG), CXCL9 (gene 4283); experiment: BSK_hDFCGF_MIG: BioMAP Diversity Plus: hDFCGF Assay for Monokine induced gamma interferon (MIG) Biomarker Activity (AID 2283063); conditions: primary human foreskin fibroblasts; actives raise or lower the signal
Summary of the method: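 ELISA read-out of MIG from primary human dermal fibroblasts 24 h post-dosing. Gain or loss of signal fitted bidirectionally, DMSO as baseline.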

[13] = read-out: Matrix Metallopeptidase 1 (MMP1), MMP1 (gene 4312); experiment: BSK_hDFCGF_MMP1: BioMAP Diversity Plus: hDFCGF Assay for Matrix Metallopeptidase 1 (MMP1) Biomarker Activity (AID 2283064); conditions: primary human foreskin fibroblasts; actives raise or lower the signal
Summary of the method: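 Primary human foreskin fibroblasts in the hDFCGF system were dosed with test chemical, and MMP1 was measured by ELISA 24 h later. Values come from bidirectional curve fitting against the DMSO baseline.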

[14] = read-out: Plasminogen activator inhibitor-1 (PAI1), SERPINE1 (gene 5054); experiment: BSK_hDFCGF_PAI1: BioMAP Diversity Plus: hDFCGF Assay for Plasminogen activator inhibitor-1 (PAI1) Biomarker Activity (AID 2283066); conditions: primary human foreskin fibroblasts; actives raise or lower the signal
Summary of the method: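 Human foreskin fibroblasts in the hDFCGF system were dosed with compound for 24 h; PAI-1 was quantified by ELISA. Bidirectional curve fitting used DMSO as negative control and baseline.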

[15] = read-out: Intercellular Adhesion Molecule 1 (ICAM1), ICAM1 (gene 3383); experiment: BSK_KF3CT_ICAM1: BioMAP Diversity Plus: KF3CT Assay for Intercellular Adhesion Molecule 1 (ICAM1) Biomarker Activity (AID 2283067); conditions: primary human keratinocytes with fibroblasts; actives raise or lower the signal
Summary of the method: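 Human keratinocyte plus foreskin fibroblast primary co-culture was exposed to chemical for 24 h. ICAM-1 was then quantified by ELISA, and the data were fit bidirectionally against DMSO as the negative control and baseline.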

[16] = read-out: Interferon-gamma inducible Protein 10 (IP10), CXCL10 (gene 3627); experiment: BSK_KF3CT_IP10: BioMAP Diversity Plus: KF3CT Assay for Interferon-gamma inducible Protein 10 (IP10) Biomarker Activity (AID 2283068); conditions: primary human keratinocytes with fibroblasts; actives raise or lower the signal
Summary of the method: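 Human keratinocyte plus foreskin fibroblast primary co-culture exposed to test chemical for 24 h; IP-10 measured by ELISA. Concentration-response fitted bidirectionally against DMSO control as baseline.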

[17] = BSK_KF3CT_SRB: Viability Assessment in the BioMAP Diversity Plus: KF3CT Assay (AID 2283069); conditions: primary human keratinocytes with fibroblasts;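 also: total protein by sulforhodamine B staining as a cytotoxicity measure; read 24 h after compound addition; fitted for both signal gain and loss against DMSO baseline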
Summary of the method: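 Human primary keratinocyte plus foreskin fibroblast co-culture exposed to chemicals for 24 h. Total protein measured by 0.1% sulforhodamine B staining after 10% TCA fixation, read at 560 nm; bidirectional fitting versus DMSO baseline.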

[18] = read-out: TIMP metallopeptidase inhibitor 2 (TIMP2), TIMP2 (gene 7077); experiment: BSK_KF3CT_TIMP2: BioMAP Diversity Plus: KF3CT Assay for TIMP metallopeptidase inhibitor 2 (TIMP2) Biomarker Activity (AID 2283071); conditions: primary human keratinocytes with fibroblasts; actives raise or lower the signal
Summary of the method: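 Human primary keratinocyte/foreskin fibroblast co-culture dosed with chemical and sampled at 24 h. TIMP-2 levels quantified by ELISA; bidirectional fitting against DMSO negative control as baseline.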

[19] = read-out: Matrix Metallopeptidase 9 (MMP9), MMP9 (gene 4318); experiment: BSK_KF3CT_MMP9: BioMAP Diversity Plus: KF3CT Assay for Matrix Metallopeptidase 9 (MMP9) Biomarker Activity (AID 2283074); conditions: primary human keratinocytes with fibroblasts; actives raise or lower the signal;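 as to AC50: MMP9 protein level quantified by ELISA in the co-culture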
Summary of the method: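 Keratinocyte plus foreskin fibroblast human primary skin co-culture was dosed with chemical and MMP-9 was quantified by ELISA 24 h later. Bidirectional curve fitting used DMSO as negative control and activity baseline.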

CD40, CD40 (gene 958) = experiment: BSK_LPS_CD40: BioMAP Diversity Plus: LPS Assay for CD40 Biomarker Activity (AID 2283076); conditions: primary human HUVEC with PBMC; actives raise or lower the signal
Summary of the method: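 Primary human umbilical vein endothelial cells co-cultured with peripheral blood mononuclear cells, LPS-stimulated, were dosed with chemical and read 24 h later. CD40 levels were measured by ELISA and fitted bidirectionally against DMSO as negative control and baseline.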

Measured: AC50

CCCOC(=O)c1ccccc1C(=O)OCCC
inactive: all assays above

O=C(CCl)c1ccccc1
active: [1] 12.2 µM | [4] 4.64 µM | [5] 7.45 µM | [6] 4.85 µM | [8] 7.52 µM | [9] 1.4 µM | [10] 5.84 µM | [11] 5.12 µM | [12] 6.78 µM | [13] 9.79 µM | [14] 6.44 µM | [15] 21.3 µM | [16] 13.8 µM | [17] 30.9 µM | [18] 36.4 µM | [19] 18 µM | CD40, CD40 (gene 958) 4.58 µM
inactive: [2] | [3] | [7]

O=[N+]([O-])c1ccc(Cl)cc1
inactive: all assays above

CC(C)(c1cc(Cl)c(O)c(Cl)c1)c1cc(Cl)c(O)c(Cl)c1
active: [1] 31.6 µM | [3] 10.9 µM | [4] 11.5 µM | [5] 20 µM | [6] 29.6 µM | [8] 28.5 µM | [9] 7.69 µM | [10] 12.2 µM | [11] 11 µM | [12] 14.8 µM | [13] 11.1 µM | [14] 6.66 µM | [15] 7.95 µM | [16] 7.37 µM | [17] 5.15 µM | [18] 5.51 µM | [19] 8.32 µM | CD40, CD40 (gene 958) 17.3 µM
inactive: [2] | [7]

COc1ccc(CO)cc1
inactive: all assays above

C=CCN(CC=C)C(=O)C(Cl)Cl
inactive: all assays above

Oc1ccc(C2(c3ccc(O)cc3)c3ccccc3-c3ccccc32)cc1
inactive: [7]
active: [1] 20 µM | [2] 1.93 µM and 20 µM | [3] 178 nM and 3.97 µM | [4] 2.87 µM and 2.53 µM | [5] 3.97 µM | [6] 2.68 µM and 2.27 µM | [8] 6.24 µM and 5.65 µM | [9] 1.12 µM and 927 nM | [10] 2.26 µM and 2.51 µM | [11] 1.47 µM and 1.56 µM | [12] 3.38 µM and 2.61 µM | [13] 3.97 µM and 2.03 µM | [14] 728 nM and 803 nM | [15] 11.9 µM and 10.4 µM | [16] 6.03 µM and 7.32 µM | [17] 5.12 µM and 5.08 µM | [18] 5.37 µM and 5.43 µM | [19] 5.39 µM and 5.41 µM | CD40, CD40 (gene 958) 12.1 µM and 10.1 µM

CC(C)CCCCCCCOC(=O)c1ccccc1C(=O)OCCCCCCCC(C)C
inactive: all assays above

CC(C)COP(=O)(OCC(C)C)OCC(C)C
inactive: all assays above

CC(C)(C)C(O)C(Oc1ccc(-c2ccccc2)cc1)n1cncn1 (stereo not given)
active: [1] 30.5 µM | [3] 14.4 µM | [5] 30.9 µM | [6] 24.9 µM | [18] 20 µM | [19] 28 µM
inactive: all other assays above
